Screening data (PubChem)
Only some compounds are listed: those with a hit (about 12% of all), similar ones and a draw of the others.
PLK1 PBD inh – PLK1 (human) polo-box domain binding inhibition; P53350; Plk1 PBD binding of FITC phosphopeptide, fluorescence polarization; Potency, µM, for the others: max response, negative = inhibition, hits mostly inhibitors; 2.8% of 360,000 active; note: series mostly up to about 57 µM; nearly all actives have a fitted effect of over 65% in size
Gal4-VP16 FLuc – inhibits Gal4-VP16 luciferase reporter, ROR gamma counter-screen. Drosophila S2 Gal4-VP16 UAS-luciferase, luminescence, 20 h. Potency, µM (top dose mostly 53.6 µM), for the others: top-dose activity, negative = inhibition, most hits filed as inhibitors. 3.5% of 310,000 active. AID 2546;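 note: Gal4-VP16 expression switched on by copper sulfate through the metallothionein promoter; nearly all actives have a fitted effect of over 50% in size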
Sfp PPTase inh – Sfp phosphopantetheinyl transferase inhibition; Q9F4F7; Biochemical Sfp PPTase activity, qHTS; Potency, µM, without a hit: largest response in the series, negative = inhibition, hits mostly inhibitors; 3.5% of 310,000 active; AID 1490;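 note: the enzyme is Sfp with the accession as filed and its product quenches rhodamine fluorescence; 0% = enzyme reaction without inhibitor and -100% = no enzyme wells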
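Buffer: 50 mM Hepes-Na pH 7.6, 10 mM MgCl2, 0.01% Nonidet P-40, 0.01% BSA. Enzyme 15 nM, pre-exposed to compound 15 min; substrates then added and fluorescence change tracked over 30 min.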
RORg inh – ROR gamma (mouse) transcription inhibition; Potency, µM (doses to about 53.6 µM), for the others: at the highest dose activity change, negative = inhibition, usual class: inhibitors; Drosophila S2 Gal4-RORgamma UAS-luciferase reporter, 20 h; 5.4% of 310,000 active; P51450; note: nearly all actives have a fitted effect of over 60% in size
Target sequence (P51450 whole entry, looked up, the tested form may be a part): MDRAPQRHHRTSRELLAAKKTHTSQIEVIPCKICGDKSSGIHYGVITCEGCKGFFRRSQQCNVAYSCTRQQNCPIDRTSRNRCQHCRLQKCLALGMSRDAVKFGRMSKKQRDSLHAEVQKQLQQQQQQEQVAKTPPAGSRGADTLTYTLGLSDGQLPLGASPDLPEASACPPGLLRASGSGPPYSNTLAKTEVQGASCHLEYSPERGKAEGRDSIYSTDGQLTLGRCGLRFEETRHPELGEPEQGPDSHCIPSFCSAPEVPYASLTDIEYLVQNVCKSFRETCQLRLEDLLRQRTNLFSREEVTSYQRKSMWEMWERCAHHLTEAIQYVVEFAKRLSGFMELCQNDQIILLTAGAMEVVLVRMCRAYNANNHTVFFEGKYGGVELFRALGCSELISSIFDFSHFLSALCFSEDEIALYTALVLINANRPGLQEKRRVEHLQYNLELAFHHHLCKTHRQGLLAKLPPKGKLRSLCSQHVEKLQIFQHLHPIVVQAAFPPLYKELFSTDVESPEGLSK
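Luminescence from a UAS-regulated Photinus luciferase reporter in stably transfected Drosophila Schneider cells is measured; decreased signal marks ROR gamma inhibition. Fusion expression is induced by 700 uM copper sulfate for 20 hr.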
ALDH1A1 inh – ALDH1A1 (human) enzyme inhibition. 7.3% of 220,000 active. AID 1030. Purified ALDH1A1, NADH fluorescence, propionaldehyde substrate. Potency, µM (top dose mostly 75.3 µM), inactives show top-dose activity, negative = inhibition, hits mostly inhibitors. P00352; active = well fitted inhibition curve with a large enough effect, not every such curve was filed as active; inconclusive = small, poorly fitted or top-dose-only effect, or another doubt; inactive = no such curve, though single readings can be large or run the other way;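 note: plate controls were no enzyme wells and a reference inhibitor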
* marks the source's active call; other numbers are inactive results; u = inconclusive; x = no result given; [ ] = another dose, or the depositor's remark. Unless noted, calls come from the whole dose curve; as a rule, active = well fitted curve in the direction sought with a large enough effect; inconclusive = small, poorly fitted or top-dose-only effect, or another doubt; inactive = no such curve, though single readings can be large; an effect the other way counts as inactive or inconclusive. Unless noted, % is set by controls: 0 for no effect and ±100 for the full control effect; potency is the fitted concentration of half-maximal effect.

SMILES	PLK1 PBD inh	Gal4-VP16 FLuc	Sfp PPTase inh	RORg inh	ALDH1A1 inh
COC(=O)Cc1ccc(NC(=S)NCCO)cc1	-4%	-15%	4%	-14%	x
CCc1nnc(NC(=O)C2CC(=O)N(CCc3ccc(F)cc3)C2)s1 (stereo not drawn)	u	-4%	8%	16%	x
COc1ccc(C(=O)NNC(=O)c2ccccc2[N+](=O)[O-])cc1[N+](=O)[O-]	-11%	-10%	4%	2%	13µM*
COC(=O)[C@@]12C[C@@H](CC(=O)N3CCCC3)C(=O)N(Cc3ccco3)C1=CCC(C)(C)C2	-13%	x	x	x	x
NS(=O)(=O)c1ccc(CNC(=S)NC2CC2)cc1	u	-2%	8%	13%	3.2µM*
Cc1ccccc1Nc1oc(-c2ccccc2)nc1-c1cccc2ccccc12	x	2%	0%	4%	25µM*
CN(NC(=S)Nc1ccc(OC(F)F)cc1)C(=S)Nc1ccc(OC(F)F)cc1	-25%	13µM*	2%	-29%	22%
CCc1nc2ccc(C(=O)NCCC(C)C)cn2c1N(CC)CCN(C)C	-8%	x	x	x	x
CN(C)CC/C=C1/c2cc(F)ccc2CSc2ccc(F)cc21	-5%	-4%	20%	10%	8%
CC(=O)OCC1OC(C#Cc2ccc(C)cc2C)C=CC1OC(C)=O (stereo not drawn)	x	4%[10 µM]	4%	21%[10 µM]	u
C[N+](C)(CCCOc1ccccc1)c1ccccc1	x	-3%[17 µM]	37%	13%[16.9 µM]	-8%[20.9 µM]
COc1ccc(C)cc1NC(=O)CSc1nnc(-c2ccc(Br)cc2)o1	1%	1%	1%	1%	u
O=C1c2ccccc2S(=O)(=O)N1CC1CC(c2ccccc2Cl)=NO1 (stereo not drawn)	-8%	-23%	-7%	-12%	13µM*
Cc1ccc(CSCC(=O)Nc2ccc3c(c2)OCO3)cc1	-3%	-4%	6%	26%	7.9µM*
Cc1cccc(-c2noc(-c3csc([C@@H]4C[C@H](O)[C@@H](CO)O4)n3)n2)c1	-7%	x	x	x	x
O=C(Nc1ccc(Cl)cc1)Nc1ccccc1Sc1ncc([N+](=O)[O-])s1	8.4µM*	u	50µM*	11µM*	x
NC(=S)NN=C1c2ccccc2-c2ccccc21	-24%	4µM*	13%	1.3µM*	x
CCOC(=O)CNC(=O)CSc1nc(C(C)C)nc2c1cnn2-c1ccccc1	-1%	x	x	x	x
O=c1cc(CO)occ1O	x	-10%	-12%	-1%	-2%
NC(c1csc(Nc2ccc(C(=O)c3ccccc3)cc2)n1)C1CCCCC1 (stereo not drawn)	-4%	x	x	x	x
CS(=O)(=O)N1CCN(c2ccccc2NC(=S)NC(=O)c2cccs2)CC1	-7%	-19%	18%	11µM*	0.45µM*
C/C(=N\NC(=O)c1nnn(-c2nonc2N)c1CN1CCC(C)CC1)c1ccc(Br)cc1	0%	x	x	x	x
CCN(CC)c1ccc(/C=C(\C#N)C(N)=O)cc1	18%	9%	10%	-17%	32µM*
CCOC(=O)CNC(=O)O[C@@H]1C(=O)c2cc(OC)ccc2O[C@H]1c1ccc(OC)c(Br)c1	x	-2%	22%	2%	2%
Cc1c(/C=N/Nc2ccc(F)cc2)c(O)n(C)c(=O)c1C#N	19µM*	2%	-15%	17%	3.5µM*
SMILES	PLK1 PBD inh	Gal4-VP16 FLuc	Sfp PPTase inh	RORg inh	ALDH1A1 inh
O=C(CSC1=NCCN1)Nc1ccccc1	x	x	x	x	5%[13.5 µM]
CC[C@H](C)[C@H]1CNC(=S)N1CC1CCN(CCC(C)C)CC1	-17%	x	x	x	x
CO[C@@H]1COC(=O)[C@H](C)NC(=O)C/C=C\[C@@H](C)[C@H](OC)COC(=O)[C@H](C)NC(=O)C/C=C\[C@H]1C	x	-4%[10 µM]	23%	-1%[10 µM]	0%[13.5 µM]
Cc1nc2c(ccc3nc(NC(=O)C(c4ccccc4)c4ccccc4)sc32)s1	-4%	5µM*	34%	u	6%
O=C(Cc1cccc2ccccc12)N/N=C/c1ccc2cccc(O)c2n1	-6%	u	6%	13µM*	x
CCCCC1(Cc2cccc([N+](=O)[O-])c2)C(=O)N(c2ccccc2)N(c2ccccc2)C1=O	-4%	u	15%	18µM*	7%
COC(=O)[C@H](Cc1ccccc1)NC(=O)O[C@@H]1C(=O)c2cc(OC)ccc2O[C@H]1c1cccc(OC)c1	x	-24%	-22%	22%	20µM*
Cc1nn(C)c(C)c1CN(C(=O)C1CCC(=O)N(C2CCCCCC2)C1)C(C)C (stereo not drawn)	-9%	9%	20%	14%	x
O=C(O)c1cnc(-c2ccccc2)nc1Sc1ccccc1	u	-1%	14%	4%	-2%
COC(=O)[C@H](Cc1ccccc1)NC(=O)N1CCN(c2ccc(F)cc2)CC1	-9%	-22%	2%	43%	x
O=C(Nc1ccc(CN2CCOCC2)cc1)c1ccc(N2CCCC2)c([N+](=O)[O-])c1	-21%	-18%	3%	37%	11µM*
CCC[C@@H]1C[C@@]1(CCC)C(NC(=O)c1ccccc1)c1cccc(Cl)c1 (stereo partly drawn)	x	-2%	29%	-9%	3%
Cc1ccc(OCCN2C(=O)c3ccccc3C2=O)cc1	-2%	u	-17%	13%	3%
O=S(=O)(Nc1ncccn1)c1ccccc1	24µM*	12%	7%	1%	x
O=C(NCc1cccnc1)c1cc(C2CCCCN2C(=O)CCCc2ccccc2)on1 (stereo not drawn)	-11%	x	x	x	x
O=C(OCc1nnc(-c2ccccc2)o1)C1CC(=O)N(Cc2ccco2)C1 (stereo not drawn)	-19%	0%	-10%	10%	15µM*
O=C(O)c1cc(-c2cccs2)nn1-c1cccc(Cl)c1	-18%	6%	89µM*	-31%	6%
Cc1noc(C)c1-c1ccc2ncnc(NCc3ccccc3F)c2c1	x	11µM*	10%	-9%	x
Cc1ccc(S(=O)(=O)NCc2ccccn2)cc1C	-17%	-5%	4%	-43%	x
Cc1cccc(-n2cnc(C(=O)O)c2)n1	1%	-3%	56µM*	1%	2%
O=S(=O)(CCSc1nc2ccccc2s1)c1nc2ccccc2s1	-30%	16µM*	9%	7.1µM*	0.1µM*
CCOC(=O)/C(C#N)=C1/C(=O)N(Cc2ccccc2)c2ccccc21	3.8µM*	7%[10 µM]	45µM*	13%	0.11µM*
CC(C)(Oc1ccc(Cl)cc1)C(=O)N/N=C/c1cn[nH]c1-c1ccccc1	-6%	-3%	u	-12%	8.9µM*
COc1cccc(/C=C/C(=O)c2ccc(C)c([N+](=O)[O-])c2)c1	-22%	-16%	-5%	51%	7.1µM*
COc1ccc(OC)c(CN2CCN(C(=O)c3cc(S(=O)(=O)N4CCOCC4)ccc3C)CC2)c1	0%	x	x	x	x
N#Cc1ccccc1NC(=O)Nc1ccc(Cl)cc1	3%	-2%	10%	22%	u
CC(C)N1C(=O)S/C(=C/c2ccc(Sc3nc4ccccc4[nH]3)o2)C1=O	-2%	u	7%	u	7.1µM*
